VDR inh – blocks the human vitamin D receptor; P11473; VDR-SRC2-3 peptide fluorescence polarization, 2 h; Potency, µM, most hits filed as inhibitors; actives 0.93% (n = 400,000); AID 504847
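The screen uses fluorescence polarization to detect compounds that interfere with recruitment of the SRC2-3 coactivator peptide to VDR; plates are read after 2 h at room temperature.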
TrxR1 inh – blocks rat thioredoxin reductase 1 | O89049 | recombinant rTrxR1, NADPH fluorescence consumption, selenite substrate | Potency, µM (doses to about 114 µM), hits mostly inhibitors | actives 1% (n = 390,000) | AID 588453; note: nearly all actives have a fitted effect of over 65% in size
Target sequence (O89049 whole entry, looked up): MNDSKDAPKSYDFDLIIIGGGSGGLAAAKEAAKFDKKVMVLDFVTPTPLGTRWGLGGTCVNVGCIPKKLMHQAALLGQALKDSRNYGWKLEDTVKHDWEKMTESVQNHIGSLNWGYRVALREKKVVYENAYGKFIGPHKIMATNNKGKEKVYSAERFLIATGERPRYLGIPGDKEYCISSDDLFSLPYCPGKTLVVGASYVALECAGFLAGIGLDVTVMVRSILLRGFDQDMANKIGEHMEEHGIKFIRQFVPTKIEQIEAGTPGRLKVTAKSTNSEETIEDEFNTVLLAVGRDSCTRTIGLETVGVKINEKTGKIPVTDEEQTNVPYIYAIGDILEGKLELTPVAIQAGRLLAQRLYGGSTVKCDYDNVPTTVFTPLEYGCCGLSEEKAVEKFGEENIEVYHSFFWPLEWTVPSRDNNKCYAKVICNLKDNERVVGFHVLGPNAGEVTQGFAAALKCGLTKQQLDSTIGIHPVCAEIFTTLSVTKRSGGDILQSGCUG
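Rat TrxR1 (90 nM in the dispensed reagent) was pre-reduced with 400 uM NADPH for 5 min at room temperature, then incubated with compound for 15 min. After 400 uM selenite was added, NADPH fluorescence (Ex 340/Em 450 nm) was followed for 8 min.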
KAT2A inh – blocks human GCN5L2 histone acetyltransferase | actives 0.21% (n = 390,000) | Potency, µM (doses to about 58.9 µM), usual class: inhibitors | GCN5L2 HAT assay, ThioGlo1 CoA-SH fluorescence | AID 504327 | Q92830
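qHTS, 1536-well. 20nM enzyme, pH 7.5 HEPES/EDTA/Tween-20 buffer; 15 min compound preinc., RT. Start: 75uM H3(1-25), 70uM AcCoA, 50uM ThioGlo1. Read Ex340/Em540 at t=0 (autofluorescence flag) and t=20 min.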
TrxR1 substrate – is turned over as a substrate by rat TrxR1. O89049. purified TrxR1 substrate turnover, NADPH consumption readout. Potency, µM (doses to about 114 µM). actives 0.01% (n = 390,000); note: nearly all actives have a fitted effect of over 50% in size
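Rat TrxR1, dispensed at 90 nM, was prereduced with 400 uM NADPH (final) for 5 min at ~22 deg C, then incubated with compound 15 min before 400 uM selenite. A first-read NADPH fluorescence drop versus no-compound background flagged substrates.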
A number is an active result; - = inactive; ? = inconclusive; . = no result shown; ! = not active in a repeat; [ ] = remark or other dose. Most compounds without a hit are left out; they make up all but 1.8% or so of the library. Calls come from the whole dose curve; as a rule, active = well fitted curve in the direction sought with a large enough effect; inconclusive = small, poorly fitted or top-dose-only effect, or another doubt; inactive = no such curve, though single readings can be large; an effect the other way counts as inactive or inconclusive.

SMILES	VDR inh	TrxR1 inh	KAT2A inh	TrxR1 substrate
COc1cccc(CNC(=O)CCc2c(C)c3cc4c(C)c(C)oc4cc3oc2=O)c1	-	-	-	-
Cc1ccc(CNc2ccc(O)cc2)cc1	20µM	?	-	?
CN(C(=O)COC(=O)c1ccc([N+](=O)[O-])cc1)c1ccccc1	-	-	-	-
Cc1nn(C)cc1/C=N/NC(=S)Nc1ccccc1	89µM	-	-	-
CCn1nnnc1Sc1nc(C)nc2scc(-c3ccccc3)c12	.	-	.	-[0.0914 µM]
Cc1cnc(C(=O)O)c[n+]1[O-]	-	.	-	.
C(=Nc1ccc2ccccc2n1)c1ccccn1	.	-	.	-
COc1ccc(C2NC(=O)c3ccccc3N2)cc1OC (configuration not stated)	-	-	-	-
O=c1c2cc(F)ccc2sn1-c1ccccc1	20µM	-	1.12µM	-
Cc1cc(SCC(=O)NC(=O)NCc2ccco2)nc2ccccc12	-	71µM	-	-
COCCNC(=O)C1Nc2ccc(C(F)(F)F)cc2C2C=CCC12 (configuration not stated)	-	-	.	-
CC(C)(C)n1ncc2c(=O)n(Cc3c(F)cc(Cl)cc3F)cnc21	.	-	.	-
CC(=O)OCC1=C(C(=O)O)N2C(=O)C(NC(=O)CC(C)c3ccccc3)C2SC1 (configuration not stated)	-	-	-	-
O=C1CC(Nc2ccc(N3CCOCC3)cc2)C(=O)N1c1ccccc1F (configuration not stated)	-	79µM	-	-
Cc1cccc(OCC(=O)NN2C(=O)C3C4C=CC(O4)C3C2=O)c1 (configuration not stated)	-	-	-	-
Cc1cc(N2CCCC2)nc2ccc(NC(=S)NC(C)C)cc12	-	7.94µM	-	-
CN(C(=O)COc1ccccc1C(=O)Nc1ccccc1)c1ccccc1	.	-	.	-
O=C(c1ccc(Nc2nc3ccccc3n3nnnc23)cc1)N1CCN(c2cccc(C(F)(F)F)c2)CC1	-	71µM	-	-
COc1ccc(N=Cc2nc(-c3ccccc3)oc2OC(C)=O)cc1	28.2µM	12.6µM	-	-
COc1cccc(/C=C/C(=O)OCC(=O)Nc2ccc(Cl)c(S(=O)(=O)N(C)C)c2)c1	-	-	-	-
O=C(Nc1cc(S(=O)(=O)N2CCOCC2)ccc1N1CCCC1)c1ccc(F)cc1	40µM	-	-	-
Cc1ccc(CS(=O)Cc2ccc(C(=O)NC3CCCCCC3)o2)cc1 (configuration not stated)	-	?	-	-
O=C(O)c1cccc(S(=O)(=O)Nc2ccc([N+](=O)[O-])cc2O)c1	-	-	-	-
Oc1ccccc1C=NNC(=S)Nc1ccc(F)cc1	-	-	.	-
O=C(Nc1nccs1)C1CC=CC2CCN(Cc3ccc(Cl)c(Cl)c3)C(=O)C21 (configuration not stated)	-	-	.	-
SMILES	VDR inh	TrxR1 inh	KAT2A inh	TrxR1 substrate
O=C(O)CCn1cc(/C=C/C(=O)c2ccc(Cl)cc2)c(-c2ccc(Br)cc2)n1	40µM	-	?	-
COc1ccc(-c2nnc3n2N=C(C)CS3)cc1	-	-	-	-
COc1ccc(C[C@@H]2OC3(C=CC(=O)C=C3)O[C@H]2Cc2ccc(OC)cc2)cc1	?	0.562µM	.	-
CN(Cc1ccco1)c1cc(-c2cccnc2)ncn1	?	.	-	.
NCCCN(Cc1ccc(Cl)c(Cl)c1)c1ccc(Br)cn1	-	-	.	-
Cc1ccc(S(=O)(=O)NC(=O)c2ccc(-c3ccc(C)c4ccccc34)o2)cc1	79µM	-	-	-
COCCn1c(C)c(C)c(S(=O)(=O)c2ccccc2)c1N	-	20µM	-	-
CC(C)(C)OC(=O)N1CCC(c2c(C(=O)Nc3ccc4c(c3)OCCO4)cnn2-c2ccc(F)cc2)CC1	-	-	-	-
COc1ccc(C2Nc3ccccc3C(=O)N2Cc2ccco2)cc1COc1c(C)cccc1C (configuration not stated)	14µM	20µM	.	-
Cc1ccc(C2=NN(C(=O)CCl)C(c3ccco3)C2)o1 (configuration not stated)	-	22.4µM	-	-
COC(=O)[C@@]1(Cc2ccc(OC)cc2)[C@@H]2[C@@H](CC(=O)[C@H]2CC(=O)C(=O)N(C)C)CN1C(=O)c1ccccc1	-	-	-	-
CC(=O)OC/C=C(C)/C=C/C=C(C)/C=C/C1=C(C)CCCC1(C)C	39.8µM!	.	-	.
CCOC(=O)c1c(N2C(=O)C3C4C=CC(O4)C3C2=O)sc2c1CCCC2 (configuration not stated)	-	12.6µM	.	-
COc1ccccc1-c1noc(-c2ccc(NCCc3ccccc3)c([N+](=O)[O-])c2)n1	-	-	-	-
O=C(/C=C/c1ccc([N+](=O)[O-])cc1)c1ccccc(=O)c1O	25µM	-[11.4 µM]	.	-[11.4 µM]
COc1cc2c(NC3CCN(C(C)C)CC3)nc(N3CCCN(C)CC3)nc2cc1OCCCN1CCCC1	.	?	.	-
Cc1ccc(C(=O)Nc2ccc(Cc3ccncc3)cc2)cc1[N+](=O)[O-]	-	-	-	-
CC/C=C\C/C=C\C/C=C\C/C=C\C/C=C\CCCCCC(=O)O	?	.	-	.
CC1=C(/C=C/C(C)=C/C=C/C(C)=C/C=C/C=C(C)/C=C/C=C(C)/C=C/C2=C(C)C(=O)CCC2(C)C)C(C)(C)CCC1=O	-	.	?	.
COc1ccc(OC)c(NC(=O)CSc2nnc3ccc4ccccc4n23)c1	-	-	-	-
COc1ccc(Nc2nc(-c3ccc(C)cc3)nc3ccccc23)c(OC)c1	-	-	-	-
O=C(OCn1ncc(Cl)c(Cl)c1=O)c1cccc(C(F)(F)F)c1	?	15.8µM	-	-
O=C(O)c1ccccc1OP(=O)(O)O	-	.	-	.
c1cncc(CNc2cc(-c3ccoc3)ncn2)c1	22µM	.	-	.
COCCn1nnnc1C(c1cc2c(C)cc(C)cc2[nH]c1=O)N1CCCCCC1 (configuration not stated)	-	39.8µM	-	-
SMILES	VDR inh	TrxR1 inh	KAT2A inh	TrxR1 substrate
COCC1CCCN(C(=O)c2cc(COc3ccc(C(C)=O)cc3)on2)C1 (configuration not stated)	-	?	.	-
CCOc1nc(NC2CCCC2)nc(N2CCC(C)CC2)n1	79.4µM	-	-	-
CN1C(=O)CC(c2ccco2)Sc2ccccc21 (configuration not stated)	-	56µM	-	-
CO[C@]1(NC(=O)C2SC(=C(C(N)=O)C(=O)O)S2)C(=O)N2C(C(=O)O)=C(CSc3nnnn3C)CS[C@H]21 (some centres not stated)	-	.	-	.
O=C1C(Cl)=C(N2CCC(C(=O)O)CC2)C(=O)c2ccccc21	?	1.12µM	?	-
COc1ccc(CN(C(=O)/C=C/c2ccco2)C2CCS(=O)(=O)C2)cc1OC (configuration not stated)	-	16µM	-	-
CN1CCN(C2=C(Cl)C(=O)C(c3cnc(N4CCCCC4)s3)=C(Cl)C2=O)CC1	50.1µM	?	-	-
COc1ccc(C(=O)/C(=C/c2cccs2)c2nc3ccccc3o2)cc1	32µM	-	-	-
Cc1ccc(NC(=O)CCS(=O)(=O)c2ccc(Br)cc2)nc1	50.1µM	?	-	-
O=C(O)CC1CCS(=O)(=O)C1 (configuration not stated)	-	-	-	-
O=C(O)C1=CC(=C(c2ccc(O)c(C(=O)O)c2)c2ccc(O)c(C(=O)O)c2)C=CC1=O	8.91µM	?	0.316µM	-

Source: PubChem BioAssay
